Source: the supplement of paper PMC4466140

What follows are binders tested against SpBzz1-D2 (assay: SPOT peptide array binding signal intensity (averaged, normalized) (arbitrary units (background-subtracted, floor 0; scale differs between SH3 domains)); higher = stronger binding of the SH3 domain to the peptide).
Description: (§1)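 GST-tagged SH3 domains from S. cerevisiae (Sc), A. gossypii (Ag), C. albicans (Ca) and S. pombe (Sp) were incubated at 10 ug/ml overnight at 4 C on cellulose SPOT membranes carrying 292 synthetic 15-mer peptides mined from the S. cerevisiae proteome (cysteines replaced by serines). Binding was detected with anti-GST antibody, HRP secondary and chemiluminescence, quantified with Genespotter, and reported as normalized spot intensities averaged over biological replicates.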

| Binder | SPOT peptide array binding signal intensity |
| --- | --- |
| LYKRKPILLPDPKPL | 0.5 |

The binders below were run against SpCyk3 in the same assay as above.
Description: as §1

| Binder | SPOT peptide array binding signal intensity |
| --- | --- |
| LYKRKPILLPDPKPL | ≤ 0 |

What follows are binders tested against SpHof1 in the same assay as above.
Description: as §1

| Binder | SPOT peptide array binding signal intensity |
| --- | --- |
| LYKRKPILLPDPKPL | 6.25 |

The binders below were run against SpHof1-2 in the same assay as above.
Description: as §1

| Binder | SPOT peptide array binding signal intensity |
| --- | --- |
| LYKRKPILLPDPKPL | 7.5 |

The binders below were run against SpHof1-3 in the same assay as above.
Description: as §1

| Binder | SPOT peptide array binding signal intensity |
| --- | --- |
| LYKRKPILLPDPKPL | 83 |

Each binder was assayed against SpHse1 in the same assay as above.
Description: as §1

| Binder | SPOT peptide array binding signal intensity |
| --- | --- |
| LYKRKPILLPDPKPL | 4 |

These binders were tested against SpLsb1 in the same assay as above.
Description: as §1

| Binder | SPOT peptide array binding signal intensity |
| --- | --- |
| LYKRKPILLPDPKPL | 19.8 |

The binders below were run against SpLsb4 in the same assay as above.
Description: as §1

| Binder | SPOT peptide array binding signal intensity |
| --- | --- |
| LYKRKPILLPDPKPL | ≤ 0 |

What follows are binders tested against SpMyo1 in the same assay as above.
Description: as §1

| Binder | SPOT peptide array binding signal intensity |
| --- | --- |
| LYKRKPILLPDPKPL | ≤ 0 |

Each binder was assayed against SpNbp2 in the same assay as above.
Description: as §1

| Binder | SPOT peptide array binding signal intensity |
| --- | --- |
| LYKRKPILLPDPKPL | 5.5 |

The binders below were run against SpPex13 in the same assay as above.
Description: as §1

| Binder | SPOT peptide array binding signal intensity |
| --- | --- |
| LYKRKPILLPDPKPL | ≤ 0 |

Each binder was assayed against SpRvs167 in the same assay as above.
Description: as §1

| Binder | SPOT peptide array binding signal intensity |
| --- | --- |
| LYKRKPILLPDPKPL | 12.3 |

Each binder was assayed against SpSla1-D1-D2 in the same assay as above.
Description: as §1

| Binder | SPOT peptide array binding signal intensity |
| --- | --- |
| LYKRKPILLPDPKPL | ≤ 0 |

These binders were tested against SpSla1-D3 in the same assay as above.
Description: as §1

| Binder | SPOT peptide array binding signal intensity |
| --- | --- |
| LYKRKPILLPDPKPL | ≤ 0 |
